Test results taken from PubChem BioAssay (NCI).
The panel holds about 79,000 compounds, 15% with a hit somewhere; the sample as a whole holds those more often. No stated cut-off is given here; in the data, active means growth inhibition above about 70%; inactive means the rest.

Experiments:
[1] = NCI Yeast Anticancer Drug Screen. Data for the rad50 strain (AID 155);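 further: 0% = growth of vehicle-only cultures of the same strain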; settings: S. cerevisiae rad50 strain growth inhibition; at 50.0 µM; hits give high values
How it was run: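 Growth of the mutant yeast was measured after compound exposure and referenced to vehicle-treated cultures.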

[2] = NCI Yeast Anticancer Drug Screen. Data for the mec2-1 strain (AID 157); settings: S. cerevisiae mec2-1 strain, at 50.0 µM, hits give high values
How it was run: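 Cells of the genetically defined mec2-1 yeast strain are incubated with test compound. Inhibition of growth is calculated against vehicle-treated controls.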

[3] = NCI Yeast Anticancer Drug Screen. Data for the sgs1 mgt1 strain (AID 161);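 further: 0% = growth of cultures given vehicle only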; settings: S. cerevisiae sgs1 mgt1 strain, at 50.0 µM, hits give high values
How it was run: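 Genetically altered yeast, compound exposure, growth inhibition relative to vehicle.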

[4] = NCI Yeast Anticancer Drug Screen. Data for the cln2 rad14 strain (AID 165);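 further: 0% = growth equal to vehicle treated cultures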; settings: S. cerevisiae cln2 rad14 strain, at 50.0 µM, hits give high values
How it was run: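 The screen exposed genetically defined yeast (cln2 rad14) to test compounds and scored growth inhibition relative to vehicle-treated controls.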

[5] = NCI Yeast Anticancer Drug Screen. Data for the bub3 strain (AID 167); settings: S. cerevisiae bub3 mutant strain, at 50.0 µM, hits give high values
How it was run: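 Whole-cell yeast assay. The mutant strain was incubated with compounds, and growth inhibition was determined by comparison with vehicle-treated cells.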

[6] = NCI Yeast Anticancer Drug Screen. Data for the mlh1 rad18 strain (AID 175); settings: S. cerevisiae mlh1 rad18 strain growth inhibition; at 50.0 µM; hits give high values
How it was run: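 Compound-treated yeast growth, normalised to vehicle controls. Strain bears defined DNA repair mutations.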

Measured: growth inhibition

Nc1nc(N)nc(N2CCCCC2)n1
inactive: [1] -23.3% | [2] -5.75% | [3] -16.4% | [4] -41.2% | [5] -4.25% | [6] -19.9%

COC1=C(OC)C(=O)C(SC/C=C(\C)CCCC(C)CCCC(C)CCCC(C)C)=CC1=O (stereo not drawn)
inactive: [1] -31.8% | [2] -24.4% | [3] -43.5% | [4] 16.6% | [5] -52.6% | [6] -61.1%

O=C1C=CC(=O)C2=C1CCCC2
inactive: [1] 17.1% | [2] 10.9% | [3] 10.3% | [4] -9.75% | [5] -20.2% | [6] 26.9%

CNc1ccccc1C(=O)N/N=C/C=C/c1ccccc1
inactive: [1] 31.6% | [2] 0.35% | [3] 31.1% | [4] 2.65% | [5] 5.3% | [6] 14.5%

CCOC(=O)/C(C)=C\c1ccc(OC)c(OC)c1
inactive: [1] -2.15% | [2] -11.2% | [3] 25.9% | [4] -34% | [5] 18.4% | [6] 18.9%

C/C(O)=C(/C=N\C(=S)Nc1ccc(S(=O)(=O)Nc2nccs2)cc1)C(=O)Nc1ccccc1C
inactive: [1] -14.3% | [2] 8.1% | [3] 15.3% | [4] 32.8% | [5] 7.65% | [6] -18.8%

CC(C)(C)[Si](C)(C)OCC1OC(n2cnc3c(N)ncnc32)CC1OS(C)(=O)=O (stereo not drawn)
inactive: [1] -17% | [2] -21.6% | [3] 0.75% | [4] -3.15% | [5] 5.3% | [6] 0.5%

COc1ccc(C2CC(c3ccccc3)=Nc3ccccc3S2)cc1 (stereo not drawn)
inactive: [1] -12.1% | [2] -17.9% | [3] 16% | [4] -11.3% | [5] 25.2% | [6] 0.95%

S=c1nc2[nH]c3ccccc3c2n[nH]1
inactive: [1] 8.45% | [2] -17.9% | [3] -5.65% | [4] -7.3% | [5] -8.95% | [6] 6.45%

O=S(Cc1ccccc1)/C(=C/NC(=S)Nc1cc(Cl)ccc1Cl)c1ccccc1 (stereo not drawn)
inactive: [1] 3.6% | [2] 7.05% | [3] 14.4% | [4] 5.6% | [5] 5.35% | [6] 7.1%

CC1(C)C2CCC1(C)C1(C2)OCCS1 (stereo not drawn)
inactive: [1] 24.8% | [2] -5.25% | [3] 1% | [4] 11.2% | [5] 1.05% | [6] -7.65%

CC(=O)c1cccc(O)c1
inactive: [1] 5.8% | [2] -8.85% | [3] 6.65% | [4] 1.1% | [5] -5.1% | [6] 17.7%

O=[N+]([O-])c1c(O)c(CNCCCO)cc(CNCCCO)c1O
inactive: [1] 13.5% | [2] 29.8% | [3] 18.9% | [4] 19.6% | [5] 25.9% | [6] 43.1%

CC(CO)(CO)C(=O)O
inactive: [1] 4.35% | [2] -31.4% | [3] -11.6% | [4] 21.3% | [5] -14% | [6] 10.1%

Cc1ccc2[nH]c3ccccc3c2c1
inactive: [1] 26.1% | [2] 14.6% | [3] 22.9% | [4] -14.8% | [5] 15% | [6] 31.1%

Cc1c(Cl)cccc1N=C=S
inactive: [1] -9.85% | [2] -24% | [3] 15.4% | [4] 11.5% | [5] -0.95% | [6] 8.7%

O=C(O)c1cc(I)ccc1O
inactive: [1] -6.65% | [2] -0.3% | [3] -1.25% | [4] -33.8% | [5] -12.7% | [6] 26.9%

Cc1ccc(/C=N/NC(N)=S)s1
inactive: [1] 24.9% | [2] 1.9% | [3] 49.1% | [4] -41.5% | [5] -12.8% | [6] 48.5%

S=c1nc(-c2ccccn2)c(-c2ccccn2)n[nH]1
inactive: [1] -11% | [2] -9.05% | [3] -1.2% | [4] 11% | [5] -21.8% | [6] -53.7%

CC(=O)Nc1ccc(O)c(C)c1
inactive: [1] 10.8% | [2] 3.35% | [3] -25.8% | [4] -21.8% | [5] -14.8% | [6] -1.1%

NC(=S)c1c(N)n(C2OC(CO)C(O)C2O)c2ncnc(N)c12 (stereo not drawn)
inactive: [1] 7.2% | [2] -9.7% | [3] 7.1% | [4] -3.15% | [5] -5.5% | [6] 2.55%

CC(=O)Oc1c(Cl)cccc1-c1ccccc1
inactive: [1] 35.3% | [2] 10.9% | [3] 28.1% | [4] 5.4% | [5] 7.5% | [6] 13.4%

CCOC(=O)c1ccc(C(C)(C)C)cc1
inactive: [1] 20.4% | [2] -6.65% | [3] 2.5% | [4] -45.5% | [5] 0.4% | [6] 6.5%

Nc1ccc2ccccc2c1-c1c(N)ccc2ccccc12
inactive: [1] 14.8% | [2] 2.45% | [3] -2.05% | [4] 1.1% | [5] 0.75% | [6] -2.65%

Nc1nnc2cc(F)ccc2n1
inactive: [1] -18% | [2] -9.75% | [3] -5.9% | [4] 21.8% | [5] 11.7% | [6] -12.2%

O=C(c1ccccc1O)N1CCCC1
inactive: [1] 19.6% | [2] 7.15% | [3] 19.9% | [4] 14.8% | [5] 2.15% | [6] 10.8%

C/C(O)=C(/C=N/C(=S)Nc1ccccc1)C(=O)Nc1ccccc1C
inactive: [1] 25.9% | [2] 5.6% | [3] 40.3% | [4] -4.5% | [5] 27.7% | [6] 24.9%

COc1cccc(C(=O)NNC(=O)c2cccc3ccccc23)c1
inactive: [1] -47.2% | [2] -59.1% | [3] -26.8% | [4] -10.4% | [5] -34.2% | [6] -20.9%

CC(=O)/C(C)=N\OC(=O)Nc1ccccc1
inactive: [1] 1.2% | [2] -8.2% | [3] -2.65% | [4] -7% | [5] 9.4% | [6] -9.95%

Cc1ccc(S(=O)(=O)Oc2ccc3sc4c(CO)ccc(NCCN(C)C)c4c(=O)c3c2)cc1
inactive: [1] 6.05% | [2] 26.4% | [3] 12.2% | [4] 21.6% | [5] 22.4% | [6] 1.55%

COC(c1ccc2c(c1)OCO2)C(C)Br (stereo not drawn)
inactive: [1] 7.45% | [2] -4.4% | [3] 13.6% | [4] -31.1% | [5] -8.9% | [6] 6.55%

CCOc1ccc(NC(=S)N2CCC(CCCC3CCN(C(=S)Nc4ccc(OCC)cc4)CC3)CC2)cc1
inactive: [1] -6.6% | [2] -31.9% | [3] -15.1% | [4] 14.9% | [5] -9.05% | [6] -11.4%

CCOc1ccncc1[N+](=O)[O-]
inactive: [1] 5.5% | [2] 13.1% | [3] 3.25% | [4] -7% | [5] 10.1% | [6] 5%

CS(=O)(=O)c1ccc(/C=C\C(=O)O)cc1
inactive: [1] 19.6% | [2] 7.1% | [3] 9% | [4] -8.4% | [5] -3.7% | [6] 19.2%

NC(=S)N/N=C/c1ccc(Cl)cc1
inactive: [1] 47.5% | [2] 23.8% | [3] 41.5% | [4] 13.4% | [5] 22.9% | [6] 46.9%

S=C(NCc1ccccc1)N1CCC(CCCC2CCN(C(=S)NCc3ccccc3)CC2)CC1
inactive: [1] -9.45% | [2] -32.1% | [3] -3.6% | [4] 6% | [5] 2.85% | [6] -7.35%

O=C(O)c1c[nH]c2ccccc2c1=O
inactive: [1] 4.95% | [2] -8.15% | [3] 5.7% | [4] -21.5% | [5] 1.65% | [6] 1.65%

CC(=O)NC(O)C(Cl)Cl (stereo not drawn)
inactive: [1] -14.7% | [2] -6.05% | [3] -6.95% | [4] -23.3% | [5] -5.7% | [6] -14.2%

c1ccc(-c2ccc3ccccc3c2)cc1
inactive: [1] 7.35% | [2] -6.65% | [3] -3.3% | [4] -2.65% | [5] -0.8% | [6] -14.2%

Cn1c(=O)c2[nH]c(CC(=O)O)nc2n(C)c1=O
inactive: [1] 29.5% | [2] 11% | [3] 33.8% | [4] 22.8% | [5] 0.85% | [6] 24.1%

CC12CCC3c4ccc(O)cc4CCC3C1CCC2=O (stereo not drawn)
inactive: [1] 26.2% | [2] -11.8% | [3] 14.7% | [4] 12.7% | [5] 18.5% | [6] 3.45%

COc1ccc(C2CCCCC2=O)cc1 (stereo not drawn)
inactive: [1] -17.2% | [2] -48.9% | [3] -11.8% | [4] 5.3% | [5] -34.2% | [6] -11.8%

CCNC(=O)Oc1ccc[nH]c1=O
inactive: [1] -7.65% | [2] -10.8% | [3] -1.1% | [4] -15.9% | [5] -2.2% | [6] -47.8%
